This note sets out measurements from PubChem BioAssay AID588335 (The Scripps Research Institute Molecular Screening Center, 2011).

SMILES strings stand for the structures. Screen size: about 360,000 compounds; about 4,500 (1.2%) were called active. No stated cut-off is given here; in the data, active means inhibition above about 30%; inactive means the rest. The entries come from a sample that favours actives as a whole.

The assay can be described thus: inhibition of GDH and TPI enzymes – biochemical, absorbance, full deck, artefact control for M. tuberculosis FBA inhibitor project, primary screen (AID 588335).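 Further: 0% = DMSO wells and 100% = wells lacking the enzyme.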 Conditions: GDH-TPI coupled enzyme counterscreen, NADH absorbance; at 4.8 µM; stronger effect = higher value. (A counterscreen serves to expose hits that act by an unwanted route or on another target.)
In general, inhibition refers to the relative decrease from the control value, in per cent. Turning to `NC(=O)Cn1cc(/C=N\NS(=O)(=O)c2ccccc2)c2ccccc21`, the inhibition is 8.87% (inactive).
The result for `Cc1c(S(=O)(=O)N2CC(C)CC(C)C2)c(=O)n(C)c(=O)n1C` (stereo not drawn) reads -4.2% (inactive); that for `CSCC[C@H](NC(=O)OC(C)(C)C)C(=O)N/N=C/c1cc2ccc(C)cc2nc1Cl`, 14.8% (inactive); that for `Cc1cccc(S(=O)(=O)N(C)C[C@H]2OCc3cnnn3CCCC(=O)N([C@@H](C)CO)C[C@H]2C)c1`, -13.4% (inactive).
For `COCCCNC(=S)N(Cc1ccccc1)Cc1ccc(F)cc1`, the inhibition is -5.1% (inactive).
As to `COc1cc(OC)cc(-c2c(-c3cccs3)c3cc(-c4ccc(OC)nc4)ccc3n2C)c1`, the inhibition is 23.8% (inactive).
In the case of `COc1ccc(C(=O)/C=C/c2ccc(-c3ccccc3)cc2)cc1CSCC(=O)O` it was 37.5% (active); in that of `c1ccc(-n2nnnc2N2CCOCC2)cc1`, 2.54% (inactive); in that of `COCCNC(=S)N(CCc1c(C)[nH]c2ccc(C)cc12)Cc1cccnc1`, 0% (inactive).
Turning to `Cc1ccc(NC(=O)C2CCN(S(=O)(=O)c3ccc4c(c3)NC(=O)CO4)CC2)cc1C`, the inhibition was -3.15% (inactive).
The result for `NC(=O)C1CCN(C(=O)c2cc(S(=O)(=O)N3CCN(c4ccccc4)CC3)ccc2Cl)CC1` reads 0% (inactive); that for `CCc1nnc(NC(=O)c2ccco2)s1`, 15.9% (inactive); that for `COc1ccc(OC)c(-n2cc3c(=O)n(C)c(=O)n(C)c3c2)c1`, 17.5% (inactive).
In the case of `COc1ccc(/C=C(/NC(=O)c2ccc(C)cc2)c2nc3ccccc3[nH]2)cc1OC` it was 46.6% (active).
In the case of `CCOC(=O)Cn1c(=O)n(Cc2ccc(OC)cc2)c(=O)c2cccnc21` it was 5% (inactive); in that of `CCOc1cc(/C=C2\SC(N3CCCCC3)=NC2=O)ccc1O`, 24.1% (inactive).
Consider `O=C(CNC(=O)c1ccc(Br)o1)NCC1CCCO1` (stereo not drawn), for which the inhibition was -4.74% (inactive).
In the case of `COc1ccc(C2/C(=C(/O)c3ccc(OC(C)C)cc3)C(=O)C(=O)N2CCCN2CCOCC2)cc1` (stereo not drawn) it was 11.5% (inactive); in that of `O=C(Nc1ccc(C(=O)O)cc1)/C(=C/c1ccc([N+](=O)[O-])cc1)NC(=O)c1ccccc1`, 32.9% (active); in that of `COCCOC(=O)c1sc(=S)n(CCOC)c1N`, 11.4% (inactive).
As for `O=Cc1cn(CCOc2ccc(F)cc2)c2ccccc12`, the inhibition is 7.08% (inactive).
Regarding `COc1ccccc1NC(=O)CSc1nc2sc3c(c2c(=O)n1-c1ccccc1)CCN(C)C3`, the inhibition was 33.1% (active).
In the case of `CCc1nnc(NC(=O)c2cc(S(=O)(=O)N3CCN(CC)CC3)ccc2Cl)s1` it was 7.27% (inactive); in that of `CCOC(=O)c1cc(C)nc(S(C)(=O)=O)c1C#N`, -4.82% (inactive).
The result for `Cc1ccc(S(=O)(=O)N2CCCC2CO)cc1` (stereo not drawn) reads -4.78% (inactive); that for `COc1ccc(S(=O)(=O)N2CCCC2CNC(=O)C(=O)NC2CC2)cc1` (stereo not drawn), -18% (inactive); that for `COc1cc(OC)c(OC)cc1CN1CCN(C(=O)c2cccc3ccccc23)CC1`, 0% (inactive).
In the case of `CC1(C)CC(=O)C2=C(C1)N=C1SCCC(=O)N1C2c1ccc(C(F)(F)F)cc1` (stereo not drawn) it was 31% (active); in that of `O=S(=O)(Cc1nnnn1-c1ccccc1)c1ccccc1`, -3.16% (inactive).
Take `COc1ccc(C(=O)Nc2ccc(C3(C#N)CCCC3)cc2)cc1OC`: the inhibition is 9.36% (inactive).
The result for `Nc1nnn(CC(=O)N/N=C/c2ccccc2)n1` reads 10.1% (inactive).
The result for `COc1ccccc1CCNC(=O)C1CCN(C(=O)/C=C/c2ccccc2)CC1` reads 1.82% (inactive); that for `Cc1cc(C)nc(NS(=O)(=O)c2ccc(N/C=C\C(=O)c3cccs3)cc2)n1`, 10.6% (inactive).
The result for `COc1ccc(N)cc1NC(=O)CN1CCOCC1` reads -1.77% (inactive); that for `O=C(CN1C(=O)/C(=C/c2ccccc2F)Sc2ccccc21)NCc1cccnc1`, 12.4% (inactive).
On to `COc1cc(S(=O)(=O)N2CCN(C(=O)C3CC3)CC2)ccc1NC(C)=O`, for which the inhibition is 7.35% (inactive).
Take `CCc1c(C)nc(N)n2c(SCC(=O)NC3CCCCC3)nnc12`: the inhibition is 0% (inactive).
Consider `CCCc1nc(N2CCN(C)CC2)c2sc(=S)n(-c3ccccc3)c2n1`, for which the inhibition is 11.9% (inactive).
For `CCC(C)Sc1nc2c(cnn2-c2ccc(F)cc2)c(=O)[nH]1` (stereo not drawn), the inhibition was 8.15% (inactive).
The result for `COc1ccc(/C=C/C(=O)c2cc(Br)ccc(=O)c2O)cc1` reads 55.6% (active).
The result for `CC(Oc1ccc2c(-c3ccccc3)cc(=O)oc2c1)C(=O)NC(Cc1c[nH]c2ccccc12)C(=O)O` (stereo not drawn) reads 15.9% (inactive); that for `Cc1nnc(Sc2nc3c(c(=O)[nH]c(=O)n3C)n2Cc2ccccc2)s1`, 3.35% (inactive); that for `COc1cccc(NC(=O)CCc2nnc3ccc(N4CCC(C)CC4)nn23)c1`, 3.45% (inactive).
In the case of `COc1cc(/C=C(\C#N)c2nc3ccccc3[nH]2)ccc1O` it was 31.3% (active).
For the compound `CCOc1cc(C)ccc1OCc1nnc(SCC(=O)Nc2cccc(C(=O)O)c2)n1-c1ccccc1`, the inhibition is 5.71% (inactive).
The result for `C/C(=N\NC(=O)c1cccc(N2CCCC2=O)c1)c1ccc(N)cc1` reads 5.43% (inactive); that for `Cc1ccc(C(=O)Nc2nnc(-c3ccncc3)s2)o1`, 36.5% (active).
In the case of `Cc1cc(=O)oc2cc(NC(=O)C3CC(=O)N(Cc4ccccc4)C3)ccc12` (stereo not drawn) it was 19.6% (inactive); in that of `CCCCN1C(=O)c2ccc(C(=O)Nc3ccc(S(=O)(=O)N(C)C)cc3)cc2C1=O`, 2.95% (inactive); in that of `O=C(O)CC(c1ccccc1F)N1Cc2ccccc2C1=O` (stereo not drawn), -3.95% (inactive).
In the case of `COc1cccc(C(=O)Nc2nnc(S(=O)(=O)N3CCOCC3)s2)c1` it was 23.5% (inactive); in that of `NC(=O)CN1CCCC1c1ccc2c(c1)OCCO2` (stereo not drawn), -7.41% (inactive); in that of `NC(=S)NN=Cc1ccc(OC(=O)COc2cc(Cl)c(Cl)cc2Cl)cn1`, 49.8% (active).
`COc1ccc(CC(=O)Nc2cc(S(=O)(=O)N3CCCCC3)ccc2N2CCN(C)CC2)cc1`: the inhibition was -4.44% (inactive).
The result for `Cc1ccc(-c2cc(C(=O)N/N=C/C=C/c3ccccc3)n[nH]2)o1` reads 36.6% (active); that for `Cc1cn(C2CC(O)C(CO)O2)c(=O)n(CCCc2ccccc2)c1=O` (stereo not drawn), -7.8% (inactive).
The result for `Cc1ccccc1CCNC(=O)C1CCC(=O)N(Cc2ccc(Cl)cc2)C1` (stereo not drawn) reads -2.1% (inactive); that for `COc1ccc2ccccc2c1CNCc1ccccn1`, -14.6% (inactive).
